USP1 inh: inhibitors of human USP1/UAF1 deubiquitinase; recombinant USP1/UAF1, Ub-Rhodamine cleavage fluorescence; Potency, µM (highest dose often 57.1 µM), hits mostly inhibitors; 390,000 compounds, 0.23% hits; AID 743255; further: nearly all actives have a fitted effect of over 60% in size
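In this screen, compounds sit with the deubiquitinase complex (1nM) for 15 min at room temperature before Ub-Rho is added at 150nM final. Fluorescence rise is then followed for 6 reads every 60 seconds.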
VDR inhibitor: vitamin D3 receptor (human) inhibition. Potency, µM, usual class: inhibitors. 400,000 compounds, 0.93% hits. P11473. VDR-SRC2-3 peptide fluorescence polarization, 2 h
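Fluorescence polarization assay of small-molecule disruption of VDR binding to coregulator peptide SRC2-3. Compounds and controls pin-transferred, then read after 2 h incubation at ambient room temperature.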
TSG101-PTAP inh: blocks PTAP/TSG101 interaction to inhibit HIV-1 budding. 340,000 tested, under 10 active. Fluorescence polarization, FITC-PTAP peptide / Tsg101 binding. Potency, µM (highest dose often 115 µM), actives largely listed as inhibitors. Q99816. AID 493005; active means well fitted inhibition curve with a large enough effect in the main read-out, with a control signal flat, not every such curve was filed as active; inconclusive means small, poorly fitted or top-dose-only effect, or effect the other way, or a change in a side signal; inactive means no such curve, though single readings can be large or run the other way
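Fluorescence anisotropy tracks displacement of a FITC-tagged PTAP peptide (50 nM) from the Tsg101 binding domain (10 uM), following a 20 min room-temperature incubation at pH 7.5.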
PLK1 PBD inh: blocks phosphopeptide binding to human PLK1 polo-box domain; P53350; Plk1 PBD binding of FITC phosphopeptide, fluorescence polarization; Potency, µM, hits mostly inhibitors; 360,000 compounds, 2.8% hits; further: series mostly up to about 57 µM; nearly all actives have a fitted effect of over 65% in size
Target sequence (P53350 whole entry, looked up, the tested form may be a part): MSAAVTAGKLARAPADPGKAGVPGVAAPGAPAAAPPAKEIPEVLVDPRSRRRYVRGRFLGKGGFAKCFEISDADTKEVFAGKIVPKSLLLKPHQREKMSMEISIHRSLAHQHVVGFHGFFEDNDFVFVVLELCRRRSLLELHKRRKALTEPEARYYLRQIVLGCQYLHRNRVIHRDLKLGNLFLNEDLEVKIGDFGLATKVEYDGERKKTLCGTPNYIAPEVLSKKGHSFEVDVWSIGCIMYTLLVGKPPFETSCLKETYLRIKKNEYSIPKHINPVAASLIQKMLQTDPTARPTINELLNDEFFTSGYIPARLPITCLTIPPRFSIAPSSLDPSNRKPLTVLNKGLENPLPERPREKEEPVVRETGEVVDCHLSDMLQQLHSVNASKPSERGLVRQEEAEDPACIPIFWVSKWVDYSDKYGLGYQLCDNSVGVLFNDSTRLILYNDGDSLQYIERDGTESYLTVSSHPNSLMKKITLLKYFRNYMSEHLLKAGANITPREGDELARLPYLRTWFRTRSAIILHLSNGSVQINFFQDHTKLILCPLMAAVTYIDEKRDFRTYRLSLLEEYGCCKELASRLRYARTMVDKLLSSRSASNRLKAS
KAT2A inh: inhibitors of human GCN5L2 histone acetyltransferase | GCN5L2 HAT assay, ThioGlo1 CoA-SH fluorescence | 390,000 compounds, 0.21% hits | Potency, µM (titrated, usually from 58.9 µM), most hits filed as inhibitors
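ThioGlo1-coupled HAT assay: 20nM GCN5L2, 70uM acetyl-CoA, 75uM H3(1-25) peptide, pH 7.5. Fluorescence read at 340/540nm at start and after 20 min at room temperature.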
TbPYK confirm: Trypanosoma brucei pyruvate kinase inhibition, cherry-pick confirmation. shares compounds with PLK1 PBD inh. recombinant TbPYK, Kinase-Glo ATP luminescence. Potency, µM (top dose mostly 76.9 µM), actives largely listed as inhibitors. 890 compounds, 67% hits. AID 720569; further: nearly all actives have a fitted effect of over 70% in size
TbPYK ADP-Glo: TbPYK inhibition, orthogonal confirmation | shares compounds with PLK1 PBD inh | 890 compounds, 62% hits | Potency, µM (doses to about 76.9 µM), actives largely listed as inhibitors | AID 720584 | recombinant TbPYK, ADP-Glo luminescence, 60 min; further: nearly all actives have a fitted effect of over 75% in size
A number is an active result; – = inactive; ? = inconclusive; · = no result given. Sampled rows, rich in hits. Any-hit rate of the full collection: about 3%. Unless noted, the call rests on the fitted dose curve; in most records, active means well fitted curve in the direction sought with a large enough effect; inconclusive means small, poorly fitted or top-dose-only effect, or another doubt; inactive means no such curve, though single readings can be large; an effect the other way counts as inactive or inconclusive.

SMILES	USP1 inh	VDR inhibitor	TSG101-PTAP inh	PLK1 PBD inh	KAT2A inh	TbPYK confirm	TbPYK ADP-Glo
CCCCn1c(SCC(=O)NCc2ccc(C)cc2)nc2c(sc3ccccc32)c1=O	–	–	·	·	–	·	·
O=C(Nc1cccnc1)c1sc(Nc2ccccc2F)nc1-c1ccccc1	–	–	–	–	–	·	·
O=C(/C=C/c1ccccc1Cl)Nc1ccccc1	–	–	–	–	–	·	·
COc1ccc(CC2=C(O)c3ccccc3C(=O)C2=O)cc1	–	?	–	?	–	·	·
COc1ccc(C(Nc2ccccn2)c2oc(CO)cc(=O)c2O)cc1 (stereo unspecified)	–	?	–	24µM	–	–	–
Cc1nc(SCC(=O)c2cccc([N+](=O)[O-])c2)n[nH]1	–	25µM	–	?	–	?	?
Cc1ccccc1NC(=O)c1sc2nc(N3CCOCC3)c3c(c2c1N)CCCC3	–	–	–	?	?	?	3.98µM
Cc1ccc(NNS(=O)(=O)c2ccc(C)cc2)cc1	–	?	–	3.77µM	35.5µM	8.91µM	?
Cc1cccc(Cn2nnc3c(=O)[nH]c(C4CCN(C(=O)c5ccc(F)cc5)CC4)nc32)c1	–	–	·	·	–	·	·
COc1cc(/C=C(\C#N)c2nc3ccccc3n2C)cc(OC)c1OC	–	–	·	·	–	·	·
Cc1ccc(N2CSC3=C(C#N)C(c4cccs4)CC(=O)N3C2)cc1 (stereo unspecified)	–	79.4µM	–	15µM	?	2.51µM	1.58µM
Cc1csc2nc(COc3ccc(NC(=O)COc4ccc(F)cc4)cc3)cc(=O)n12	–	?	·	·	–	·	·
COc1ccc(C2CC(=O)N3CN(c4ccc(C)c(Cl)c4)CSC3=C2C#N)cc1OC (stereo unspecified)	–	22µM	–	?	?	?	18µM
Cc1cccc(C(=O)Nc2cccc(C(=O)N/N=C/c3cccc(C)n3)c2)c1	–	–	–	–	–	·	·
CN1C(=O)c2ccccc2CC12c1ccccc1C(=O)N2C (stereo unspecified)	–	·	·	–	·	·	·
O=C(CCCn1c(=S)[nH]c2ccsc2c1=O)Nc1ccc2c(c1)OCCO2	–	–	–	–	–	10µM	14.1µM
O=C(NCc1ccco1)c1cc2ccc(O)cc2oc1=O	–	–	–	–	?	20µM	–
COc1ccccc1-c1c(C)nn2c(N3CCN(c4ccccc4)CC3)cc(C)nc12	–	–	·	·	–	·	·
Cc1c(-c2ccccc2)c(=O)oc2c(CN3CCOCC3)c(O)ccc12	–	–	·	·	?	·	·
O=c1ccc2nc3ccccc3sc-2c1	·	·	·	21.2µM	·	12.6µM	?
CCOC(=O)c1ccc(N2CSC3=C(C#N)C(c4cccs4)CC(=O)N3C2)cc1 (stereo unspecified)	–	89.1µM	–	–	?	?	?
CCOC(=O)CC1=C(C(=O)OCC)C(c2cccs2)C(C#N)=C(N)O1 (stereo unspecified)	–	–	–	–	·	·	·
CC1CCN(C(=S)NC(=O)c2cccs2)CC1	–	–	–	–	–	?	14µM
CN(C(=O)CSc1nnc(-c2c[nH]c3ccccc23)n1C1CC1)C1CCS(=O)(=O)C1 (stereo unspecified)	–	–	–	–	–	·	·
COc1ccc2ccccc2c1/C=N/N1C(=O)CSC1=S	–	–	–	–	–	·	·
SMILES	USP1 inh	VDR inhibitor	TSG101-PTAP inh	PLK1 PBD inh	KAT2A inh	TbPYK confirm	TbPYK ADP-Glo
COc1ccc(C2=CC(=O)C[C@H](c3ccc(OC)c(OC)c3)C2)cn1	?	–	·	–	–	–	–
COc1ccccc1CNC(=O)CCCn1nc(C)c2sc3ccccc3c2c1=O	?	–	·	·	–	·	·
O=c1c(-c2cc(F)cc(F)c2)nc2cnc(Nc3ccccc3)nc2n1C[C@H]1CCCO1	·	–	·	·	–	·	·
CC(C)NC(=O)C(c1ccccc1)N1Cc2ccccc2C1=O (stereo unspecified)	–	–	·	·	–	·	·
O=C(CCCCn1c(=S)[nH]c2ccsc2c1=O)NCc1ccc2c(c1)OCO2	–	–	–	–	–	0.355µM	1.12µM
CC(=O)N1CCCc2cc(S(=O)(=O)N3CCN(c4ccccc4F)CC3)ccc21	–	–	·	·	–	·	·
Cc1ccc(-c2csc(NC(=O)C3=NN(c4ccccc4)C(=O)CC3)n2)cc1	–	–	–	–	–	·	·
Cc1cc(N)ccc1-n1c(C)ccc1C	–	?	–	–	–	·	·
O=C(c1ccccc1)c1cc2ccc(O)cc2oc1=O	–	–	–	–	–	?	–
CNC(=O)C[C@@H](N)C(=O)N[C@@H](C(=O)N[C@@H]1C(=O)N2[C@@H]1SC(C)(C)[C@@H]2C(=O)O)c1ccc(O)cc1	·	–	·	·	–	·	·
COc1cc(OC)c(C2CC(=O)N3CN(c4ccc(C)cc4)CSC3=C2C#N)cc1OC (stereo unspecified)	–	45µM	–	21µM	?	1.4µM	1.3µM
CCOC(=O)C1(C)CCN1C(=O)c1ccc(C(F)(F)F)cc1 (stereo unspecified)	·	·	·	–	·	·	·
COc1ccc(OC)c(NC(=O)CSc2ccc(-c3ccco3)nn2)c1	–	?	–	?	–	20µM	25.1µM
COc1ccc(N2CSC3=C(C#N)C(c4cc(OC)c(OC)cc4OC)CC(=O)N3C2)c(OC)c1 (stereo unspecified)	?	45µM	–	12µM	–	0.63µM	2.8µM
CCOc1ccccc1N1CCN(S(=O)(=O)c2cc(C)ccc2OC)CC1	–	–	–	–	–	·	·
O=c1ccc2ccc(O[C@@H]3O[C@H](CO)[C@@H](O)[C@H](O)[C@H]3O)c(O)c2o1	–	?	–	–	–	·	·
O=C(CSc1cc([N+](=O)[O-])cc(S(=O)(=O)Cc2ccccc2)c1)NC1CC1	–	–	–	?	–	?	25µM
FC(F)(F)c1cc(CN2CCCC3(CCNCC3)C2)cc(C(F)(F)F)c1	·	?	·	·	–	·	·
Cc1ccc(C)c(N2CCN(C(=O)C3CCN(c4nc5ccc(C)cc5[nH]4)CC3)CC2)c1	–	–	·	·	–	·	·
CCc1nc(N2CCCCC2)c2oc3ccccc3c2n1	–	–	–	–	·	·	·
Fc1ccc(C[n+]2csc3ccccc32)cc1	–	39.8µM	–	11.9µM	–	7.94µM	12.6µM
CCc1cccc(-n2c(=O)c3cccnc3n2CC(=O)Nc2ccc(OC)c(Cl)c2)c1	–	–	·	·	–	·	·
COc1ccc(N2CSC3=C(C#N)C(c4ccc(OC)c(OC)c4)CC(=O)N3C2)c(OC)c1 (stereo unspecified)	?	32µM	–	7.5µM	–	0.79µM	5µM
CCOC(=O)C1CCCN(C(=O)CSc2nc(C)cc(C)n2)C1 (stereo unspecified)	–	–	–	–	–	·	·
CCCCCCCCSC1=CC(=O)C(OC)=C(OC)C1=O	–	·	·	2.38µM	·	2.82µM	3.98µM
Cc1ccc(C(=S)N2CCN(Cc3ccccc3)CC2)cc1	–	?	–	8.4µM	–	8.9µM	13µM
CCOC(=O)C1=C(C)NC(C)=C(C(=O)OCC)C1C(=O)O	–	–	–	–	–	·	·
CC1C=CCC2C(=O)N(c3cccc(C(=O)NCc4ccccc4)c3)C(=O)C12 (stereo unspecified)	–	–	–	–	–	?	?

Source: PubChem BioAssay (National Center for Advancing Translational Sciences (NCATS))
